Assay [1] can be described thus: qHTS Assay for Lipid Storage Modulators (AID 1519; calls by dose curve; on activity change, negative = inhibition: on the % scale 0 is the no-effect control and ±100 the full control effect). The settings on record: Drosophila S3 cells, BODIPY lipid droplet/cell ratio, laser cytometry, cells loaded with oleic acid. In short, it runs like this: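 Cells seeded at 5,000 per well were treated with compounds over a concentration series and loaded with oleic acid (400 uM, as added). Lipid droplet fluorescence (488 nm excitation, 500-530 nm channel) was read by laser-scanning cytometry and normalized to 20 uM Triacsin C.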
(In general: In qHTS, concentration-response curves come from the screen itself.)

Assay [2] in a line: Validation of Assay for Modulators of Lamin A Splicing (AID 1459; active means well fitted curve in the direction sought with a large enough effect in the signal ratio; the % refers to the signal ratio;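 further: cells exposed to compound for two days before reading; 0% is about no effect; ratio rise marks activators and ratio drop marks inhibitors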). The settings on record: Lamin A splicing dual RFP/GFP fluorescence reporter; series mostly up to 9.22 µM. The procedure, abridged: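 S3 HeLa stably expressing lamin A-EGFP splicing minigene and DsRed2, 600 cells/well in Opti-MEM with 2% FBS, treated 48 h at 37C; laser-scanning cytometry gives GFP/RFP total intensity ratio; ancitabine positive control, 0.5% DMSO vehicle.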

Assay [3] addresses DNA repair nuclease/redox regulator APEX1 (Homo sapiens) (UniProt P27695). The assay is described as follows: qHTS Validation Assay for Inhibitors of the Human Apurinic/apyrimidinic Endonuclease 1 (APE1) (AID 1705;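 further: TAMRA fluorescence gain over two minutes as APE1 cuts a quenched THF abasic duplex; on the % scale 0 is the no-effect control and ±100 the full control effect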). The settings on record: purified APE1 endonuclease activity, fluorescence, titration; series mostly up to 57.1 µM. The procedure, abridged: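 Fluorogenic double-stranded THF abasic-site substrate (5'-TAMRA/3'-BHQ-2), 50 nM final. Enzyme preincubated with compound 15 min at room temperature, then substrate added. Kinetic fluorescence (ex 525/em 598 nm) read three times at 60 s intervals; activity taken as third-minus-first read difference.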

A short description of assay [4]: qHTS for differential inhibitors of proliferation of Plasmodium falciparum line 7G8 (AID 1815).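 Further: parasite growth measured after three days of incubation.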 Further: potency means the concentration at half of the fitted maximal effect.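 On activity change, negative = inhibition: plate controls were vehicle wells for no effect and reference inhibitor wells for full effect.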 The settings on record: Plasmodium falciparum 7G8 proliferation inhibition; series mostly up to 28.7 µM.
Assay [5] is described as follows: qHTS for differential inhibitors of proliferation of Plasmodium falciparum line Dd2 (AID 1882).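 Further: plate controls were DMSO vehicle for no effect and 0.29 µM artemisinin for full effect; nearly all actives have a fitted effect of over 65% in size.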 The settings on record: Potency: Plasmodium falciparum Dd2 proliferation inhibition; series mostly up to 28.7 µM. The procedure, abridged:
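Dd2-infected erythrocytes (0.3% parasitemia, 2.5% hematocrit final) incubated with compound 72 h at 37 C, 5% CO2; lysed with saponin/Triton buffer containing SYBR Green I, incubated overnight in the dark, then read by fluorescence (485/535 nm). Normalized to 0.29 uM artemisinin and DMSO.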

Assay [6] has as its target ATP-dependent DNA helicase Q1 (Homo sapiens) (UniProt P46063). The assay is described as follows: qHTS Validation Assay for Inhibitors of RecQ-Like Dna Helicase 1 (RECQ1) (AID 2353).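 Further: plate controls were DMSO vehicle for no effect and enzyme-free control for full effect.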 The settings on record: recombinant RECQ1 helicase DNA unwinding assay; series mostly up to 25.6 µM. The procedure, abridged: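 50 nM RECQ1T1 preincubated 15 min with compound in Tris pH 8.0 buffer with MgCl2, DTT, Tween-20 and 2.5 ug/ml poly(dI-dC); started with 200 nM TAMRA/BHQ-2 forked duplex and 2 mM ATP. Unwinding read as fluorescence (525/598 nm), two reads 2 h apart.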

Assay [7] concerns the target RecQ-like DNA helicase BLM (Homo sapiens) (UniProt P54132). The assay is described as follows: qHTS Validation Assay for Inhibitors of Bloom's syndrome helicase (BLM) (AID 2364).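 Further: plate controls were DMSO vehicle for no effect and enzyme-free control for full effect.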 The settings on record: BLM helicase DNA unwinding, fluorescence, in vitro; series mostly up to 57.1 µM. In short, it runs like this: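 50 nM BLM preincubated 15 min at room temperature with compound in pH 8.0 Tris buffer containing 2.5 ug/ml poly(dI-dC); started with 200 nM TAMRA/BHQ-2 forked duplex and 2 mM ATP (final). Unwinding read as TAMRA fluorescence increase, two reads 2 h apart.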

Assay [8] has as its target alpha-glucosidase (Oryza sativa, rice) (UniProt Q653V4). The assay is described as follows: Counterscreen for Glucocerebrosidase Inhibitors: qHTS Assay for Rice alpha-Glucosidase at pH 5.0 (AID 997).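 Further: 0% = full activity with enzyme and -100% = basal without enzyme.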 The settings on record: rice alpha-glucosidase enzyme activity; series mostly up to 76.9 µM. The procedure, abridged:
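Rice alpha-glucosidase (4 nM final) with 400 uM 4-methylumbelliferyl-alpha-D-glucopyranoside in citrate buffer pH 5.0, 20 min at room temperature, stopped at pH 10; fluorescence 365/440 nm, compounds 0.7 nM–77 uM, AC50 from Hill fits.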
On the technique in general: Counterscreens check selectivity or assay interference.

The nature of assay [9]: qHTS for differential inhibitors of proliferation of Plasmodium falciparum line GB4 (AID 1816).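 Further: parasite growth measured after 72 h incubation; 0% = vehicle DMSO and -100% = reference inhibitor.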 The settings on record: Potency: Plasmodium falciparum GB4 proliferation inhibition; series mostly up to 28.7 µM.
Assay [10] can be described thus: qHTS for differential inhibitors of proliferation of Plasmodium falciparum line 3D7 (AID 1876).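 Further: parasite growth measured after three days of culture; 0% = vehicle wells and -100% = reference inhibitor wells.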 The settings on record: P. falciparum 3D7 proliferation inhibition; series mostly up to 28.7 µM.
Assay [11] in a line: qHTS for differential inhibitors of proliferation of Plasmodium falciparum line D10 (AID 1877).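 Further: parasites grown with compound for 72 h before DNA staining; plate controls were vehicle wells for no effect and reference inhibitor wells for full effect.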 The settings on record: series mostly up to 28.7 µM.
Assay [12] is described as follows: qHTS for differential inhibitors of proliferation of Plasmodium falciparum line W2 (AID 1883).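 Further: parasites grown with compound for 72 h before lysis and staining; 0% = vehicle wells and -100% = control inhibitor wells.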 The settings on record: Potency: Plasmodium falciparum W2 proliferation inhibition; series mostly up to 28.7 µM.
Assay [13] is described as follows: qHTS for differential inhibitors of proliferation of Plasmodium falciparum line HB3 (AID 1886).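 Further: parasites grown with compound for 72 h before SYBR Green readout; plate controls were vehicle for no effect and reference inhibitor for full effect.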 The settings on record: Potency: Plasmodium falciparum HB3 proliferation inhibition; series mostly up to 28.7 µM.
Assay [14] in a line: qHTS Assay for Modulators of Human Peripheral Myelin Protein 22 (PMP22) Expression/Activity (AID 1967; active means well fitted curve in the direction sought with a large enough effect in the signal ratio; the % refers to the signal ratio;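 further: 0% = untreated cells and 100% end not stated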). The settings on record: Cell-based PMP22 reporter, dual-color luciferase ratio, 0% = compound-free control cells, mouse Pmp22 promoter in mouse Schwann cells; series mostly up to 115 µM. The procedure, abridged: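 Mouse MSC80 Schwann cells carrying Pmp22 promoter–green click beetle luciferase plus EF-alpha–red luciferase control, dosed 24 h at 37 °C. Dual-filter luminescence, overlap-corrected; %Activity from green/red ratio normalised to untreated cells, concentration-response curves fitted.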

Assay [15] has as its target Ferritin light chain (Equus caballus) (UniProt P02791). Nature of the assay: qHTS Validation Assay for Identification of Novel General Anesthetics (AID 2323). Further: on the % scale 0 is the no-effect control and ±100 the full control effect. The settings on record: horse apoferritin, anesthetic-site fluorescent probe displacement; series mostly up to 76.9 µM. The procedure, abridged:
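Horse-spleen apoferritin (10 uM) in PBS with 50% saturated 1-aminoanthracene; compounds pin-transferred, 10 min at room temperature. Fluorescence read at 380/535 nm, normalized to free 1-AMA and 1-AMA/apoferritin values; four-parameter Hill fit.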

Assay [16] is described as follows: Cytometric Cell-Based qHTS for Inhibitors of the mTORC1 Signaling Pathway in MEF (Tsc2-/-, p53-/-) Cells (AID 2660).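 Further: Tsc2 and p53 null MEFs carrying empty vector with compound for 24 h; percent of cells above a phospho-rpS6 to PI ratio cutoff in each well; plate controls were DMSO for no effect and rapamycin for full effect.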 The settings on record: mTORC1 pathway cytometry; series mostly up to 38.3 µM. In short, it runs like this: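 Percent of cells positive for normalized phospho-S6 staining is reported, with the cutoff set from rapamycin (7.5 nM) versus DMSO wells. Tsc2-/-, p53-/- MEFs received compound for 24 hrs.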

Assay [17] is described as follows: Cell Viability - LYMP1-002 - Assay at 24 hr (AID 993). Further: potency means the concentration at half of the fitted maximal effect. The settings on record: LYMP1-002 lymphoblastoid cells viability; series mostly up to 92.2 µM. The procedure, abridged: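 Cells plated 2500/well, 5 hr 37 C; compounds added, 24 hr 37 C; CellTiter-Glo added, 30 min RT; luminescence read. Tetraoctylammonium bromide positive control. Hill-equation AC50.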
A short description of assay [18]: Cell Viability - LYMP1-002 - Assay at 40 hr (AID 994). Further: potency means the concentration at half of the fitted maximal effect; nearly all actives have a fitted effect of over 60% in size. The settings on record: LYMP1-002 lymphoblastoid cell viability; series mostly up to 92.2 µM. In short, it runs like this:
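Luminescent ATP signal served as the viability readout, with decreases taken as toxicity. Cells were treated with compounds across a concentration range for 40 hours at 37 C, and AC50 values came from standard Hill modeling.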

Assay [19] concerns the target Endonuclease 4 (Escherichia coli (strain K12)) (UniProt P0A6C1). The assay is described as follows: Counterscreen for APE1 Inhibitors: qHTS Validation Assay for Inhibitors of Endonuclease IV (AID 1708). Further: on the % scale 0 is the no-effect control and ±100 the full control effect. The settings on record: E. coli endonuclease IV, DNA cleavage fluorescence; series mostly up to 57.1 µM. In short, it runs like this:
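E. coli EndoIV at 2 nM final, preincubated 15 min at room temperature with compound, then 50 nM TAMRA/BHQ-2 THF abasic-site duplex added. Buffer: 50 mM Tris-HCl pH 7.5, 50 mM NaCl, 2 mM MgCl2, 1 mM DTT, 0.01% Tween-20. Kinetic fluorescence increase, third minus first read.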

[20] abbreviates: measured here: cell count channel max response.
[21] abbreviates: measured here: lipid channel max response.

“And” between values parts separate entries of the source, which are not always exact repeats. Equal values may be shown once. Inconclusive results are not listed. The source made the active and inactive calls. Unless noted, the call rests on the fitted dose curve; in most records, active means well fitted curve in the direction sought with a large enough effect; inconclusive means small, poorly fitted or top-dose-only effect, or another doubt; inactive means no such curve, though single readings can be large; an effect the other way counts as inactive or inconclusive.

ATP-dependent DNA helicase Q1 (Homo sapiens), sequence (P46063 whole entry, looked up): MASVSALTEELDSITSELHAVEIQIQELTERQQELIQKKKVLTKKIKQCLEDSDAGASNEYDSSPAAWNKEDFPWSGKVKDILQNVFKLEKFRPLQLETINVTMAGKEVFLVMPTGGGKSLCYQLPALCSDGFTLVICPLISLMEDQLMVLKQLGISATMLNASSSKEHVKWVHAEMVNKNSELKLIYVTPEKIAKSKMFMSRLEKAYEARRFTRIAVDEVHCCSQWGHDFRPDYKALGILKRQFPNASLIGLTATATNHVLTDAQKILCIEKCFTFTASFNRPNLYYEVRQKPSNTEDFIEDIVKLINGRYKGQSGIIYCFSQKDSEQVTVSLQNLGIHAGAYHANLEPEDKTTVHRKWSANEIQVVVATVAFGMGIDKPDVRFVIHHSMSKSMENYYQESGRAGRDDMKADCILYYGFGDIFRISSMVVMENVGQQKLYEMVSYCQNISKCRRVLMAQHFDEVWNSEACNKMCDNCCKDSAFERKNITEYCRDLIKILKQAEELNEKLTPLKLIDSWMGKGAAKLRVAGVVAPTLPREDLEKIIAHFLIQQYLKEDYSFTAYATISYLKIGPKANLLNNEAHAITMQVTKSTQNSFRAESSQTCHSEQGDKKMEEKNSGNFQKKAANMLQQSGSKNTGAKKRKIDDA
RecQ-like DNA helicase BLM (Homo sapiens), sequence (P54132 whole entry, looked up): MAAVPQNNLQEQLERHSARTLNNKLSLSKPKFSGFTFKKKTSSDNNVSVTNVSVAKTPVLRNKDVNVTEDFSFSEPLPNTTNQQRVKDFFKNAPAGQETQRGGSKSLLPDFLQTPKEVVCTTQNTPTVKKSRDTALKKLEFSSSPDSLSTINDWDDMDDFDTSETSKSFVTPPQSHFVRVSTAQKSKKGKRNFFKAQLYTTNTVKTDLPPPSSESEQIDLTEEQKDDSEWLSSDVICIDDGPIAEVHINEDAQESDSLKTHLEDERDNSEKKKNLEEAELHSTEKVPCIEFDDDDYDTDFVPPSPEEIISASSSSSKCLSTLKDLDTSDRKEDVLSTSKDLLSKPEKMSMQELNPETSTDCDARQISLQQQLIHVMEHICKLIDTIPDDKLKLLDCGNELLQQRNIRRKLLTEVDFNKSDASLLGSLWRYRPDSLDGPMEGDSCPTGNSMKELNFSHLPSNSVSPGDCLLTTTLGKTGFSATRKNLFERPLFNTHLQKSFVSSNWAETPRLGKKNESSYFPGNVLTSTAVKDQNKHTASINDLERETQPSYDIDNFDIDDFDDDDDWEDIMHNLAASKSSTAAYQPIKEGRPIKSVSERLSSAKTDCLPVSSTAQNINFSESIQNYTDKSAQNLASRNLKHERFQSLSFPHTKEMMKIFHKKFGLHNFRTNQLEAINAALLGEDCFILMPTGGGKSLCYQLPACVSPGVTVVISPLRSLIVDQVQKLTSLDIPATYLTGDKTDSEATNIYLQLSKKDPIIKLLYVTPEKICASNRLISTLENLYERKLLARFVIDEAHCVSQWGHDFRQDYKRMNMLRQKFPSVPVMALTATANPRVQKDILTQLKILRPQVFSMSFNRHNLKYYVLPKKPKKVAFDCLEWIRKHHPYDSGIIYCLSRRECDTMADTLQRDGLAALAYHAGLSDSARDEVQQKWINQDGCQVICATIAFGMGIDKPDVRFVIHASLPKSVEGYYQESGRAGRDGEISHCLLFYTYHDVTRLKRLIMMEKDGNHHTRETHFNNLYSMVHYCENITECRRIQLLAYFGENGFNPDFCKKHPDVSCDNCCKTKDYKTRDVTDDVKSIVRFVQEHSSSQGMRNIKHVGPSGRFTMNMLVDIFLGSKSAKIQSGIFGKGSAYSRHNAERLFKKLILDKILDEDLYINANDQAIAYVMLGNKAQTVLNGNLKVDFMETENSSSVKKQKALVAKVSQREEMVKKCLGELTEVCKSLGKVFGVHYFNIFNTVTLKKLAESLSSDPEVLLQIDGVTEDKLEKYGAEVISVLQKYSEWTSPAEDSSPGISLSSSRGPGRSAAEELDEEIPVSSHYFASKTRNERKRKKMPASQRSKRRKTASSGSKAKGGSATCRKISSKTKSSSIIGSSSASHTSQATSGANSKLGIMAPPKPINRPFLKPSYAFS
DNA repair nuclease/redox regulator APEX1 (Homo sapiens), sequence (P27695 whole entry, looked up): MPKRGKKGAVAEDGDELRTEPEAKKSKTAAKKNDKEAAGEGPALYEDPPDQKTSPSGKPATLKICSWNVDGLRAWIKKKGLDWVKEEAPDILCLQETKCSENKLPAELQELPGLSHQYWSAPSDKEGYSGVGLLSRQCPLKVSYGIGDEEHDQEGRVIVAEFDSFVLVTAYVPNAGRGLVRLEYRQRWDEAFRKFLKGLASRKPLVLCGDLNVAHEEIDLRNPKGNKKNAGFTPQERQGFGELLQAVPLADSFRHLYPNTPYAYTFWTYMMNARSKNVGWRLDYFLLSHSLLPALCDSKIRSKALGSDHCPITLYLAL
Ferritin light chain (Equus caballus), sequence (P02791 2-175 limits assumed): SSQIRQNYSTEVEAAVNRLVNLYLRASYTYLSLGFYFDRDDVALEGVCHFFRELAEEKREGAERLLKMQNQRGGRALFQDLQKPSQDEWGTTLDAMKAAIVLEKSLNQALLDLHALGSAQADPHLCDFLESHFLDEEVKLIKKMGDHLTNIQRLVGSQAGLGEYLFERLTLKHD

`Nc1ncnc2nc[nH]c12`: the activity change, negative = inhibition in [1] (at 57.5 µM (top of the series)) is 6.5% (inactive). In addition, the results for the max response in assay [1] (setting [20]) and in [1] (setting [21]) were 12.7% and 22.5%, respectively.

Consider `Cc1ncc(CO)c(CO)c1O`, for which, in assay [1] (at 25.7 µM (top of the series)), the activity change, negative = inhibition was -0.151% (inactive). The max response was 0.978% in [1] (setting [20]) and -0.91% in [1] (setting [21]).

In the case of `COc1cccc2c1[C@@H]1CN(CCCCn3c(=O)[nH]c4c(sc5ncc(-c6ccccc6)nc54)c3=O)C[C@@H]1CO2`, the outcome in assay [2], in [3], in assay [6] and in assay [7] was inactive. For the same compound, the activity change, negative = inhibition in assay [1] (at 57.5 µM (top of the series)) was 0.568% (inactive). In addition, the max response in assay [1] (setting [20]) amounted to 7.98%; in assay [1] (setting [21]) it was 9.55%. Besides, the Potency in assay [4] was 11.2 µM (active). Besides, the Potency entry in [5] is “inactive”.

Regarding `CCOC(=O)NNc1nncc2ccccc12`, in [1] (at 25.7 µM (top of the series)), the activity change, negative = inhibition was 0.543% (inactive). Further, the max response in [1] (setting [20]) was -3.66%; in assay [1] (setting [21]), -3.48%.

`C[N+](C)(C)CCO`: the result in assay [8], in assay [2], in assay [3], in assay [14], in assay [15] and in [6] was inactive. Besides, the call in assay [16] was inactive. Further, the Potency entry in [4], in [9], in [10], in assay [11], in assay [5] and in assay [12] was “inactive” each time. Besides, the Potency result in [13] is “inactive”.

Turning to `Nc1c2ccccc2nc2ccccc12`, the Potency in [17] is 20 µM (active); in assay [18], 12.6 µM (active). The activity change, negative = inhibition in [1] (at 57.5 µM (top of the series)) was -13.1% (inactive). For the same compound, the max response in [1] (setting [20]) was -6.77%; in assay [1] (setting [21]), -18.9%.

As for `NCC(=O)O`, in assay [1] (at 57.5 µM (top of the series)), the activity change, negative = inhibition is -2.71% (inactive). The values for the max response in [1] (setting [20]) and in [1] (setting [21]) were 5.73% and 4.04%, respectively.

For the compound `COc1ccccc1N1CCN(CCN2C(=O)CC3(CCCC3)CC2=O)CC1`, the compound was classed as inactive in assay [8], in [2], in assay [3], in [19], in [14] and in [15]. In addition, the result in assay [6], in [7] and in [16] was inactive. Besides, the Potency result in assay [9], in [10], in assay [11], in [5] and in assay [13] was “inactive” throughout.

Consider `NC(N)=NCCCCN=C(N)N`, for which the result in assay [8], in assay [2], in [3], in [19], in assay [14] and in assay [15] was inactive. For the same compound, the result in assay [6], in [7] and in assay [16] was inactive. For the same compound, the activity change, negative = inhibition in [1] (at 25.7 µM (top of the series)) was -0.421% (inactive); in assay [1] (at 57.5 µM (top of the series)), -1.91% (inactive) and 4.1% (inactive) and 0.28% (inactive). Besides, the Potency entry in assay [4], in [9], in [10], in assay [11], in assay [5] and in assay [12] was “inactive” each time.

Take `CCN(CC)CCOc1ccc(/C(=C(\Cl)c2ccccc2)c2ccccc2)cc1`: in assay [1] (at 57.5 µM (top of the series)), the activity change, negative = inhibition is -1.21% (inactive). The max response was determined as 9.36% in [1] (setting [20]) and 11.5% in assay [1] (setting [21]).

As for `COC(=O)c1c(Cl)c(Cl)c(C(=O)OC)c(Cl)c1Cl`, the activity change, negative = inhibition in assay [1] (at 57.5 µM (top of the series)) is 5.84% (inactive). The max response is 15.4% in assay [1] (setting [20]) and 24.6% in assay [1] (setting [21]).

For the compound `C1N2CN3CN1CN(C2)C3`, the activity change, negative = inhibition in assay [1] (at 57.5 µM (top of the series)) is 4.78% (inactive). The max response in assay [1] (setting [20]) is -0.0775%; in assay [1] (setting [21]) it was 6.42%.

As for `CN(C(=O)C(Cl)Cl)c1ccc(OC(=O)c2ccco2)cc1`, the activity change, negative = inhibition in assay [1] (at 25.7 µM (top of the series)) was -19.5% (inactive). The max response in assay [1] (setting [20]) is -11.9%; in assay [1] (setting [21]), -28.6%.

Consider `O=C1NC(c2cccc([N+](=O)[O-])c2)=CCN1c1ccccc1O`, for which the compound was classed as inactive in assay [8], in [2], in assay [3], in assay [19], in [14] and in assay [6]. Besides, the call in [7] and in assay [16] was inactive. Besides, the Potency result in [4], in assay [9], in assay [10], in [11], in assay [5] and in assay [13] was “inactive” each time.

The record behind these values is PubChem BioAssay (NCATS).
